The values that follow come from ChEMBL document CHEMBL1201862, “PubChem BioAssay data set” (2004).

Screen size: about 400,000 compounds; about 2,100 (0.53%) were called active. Roughly 14% stayed inconclusive and do not appear here. No rule for the calls is given here. What follows is part of a selection rich in actives, with near analogues and random picks from the rest.

Ataxin-2 (Homo sapiens), sequence (Q99700 whole entry): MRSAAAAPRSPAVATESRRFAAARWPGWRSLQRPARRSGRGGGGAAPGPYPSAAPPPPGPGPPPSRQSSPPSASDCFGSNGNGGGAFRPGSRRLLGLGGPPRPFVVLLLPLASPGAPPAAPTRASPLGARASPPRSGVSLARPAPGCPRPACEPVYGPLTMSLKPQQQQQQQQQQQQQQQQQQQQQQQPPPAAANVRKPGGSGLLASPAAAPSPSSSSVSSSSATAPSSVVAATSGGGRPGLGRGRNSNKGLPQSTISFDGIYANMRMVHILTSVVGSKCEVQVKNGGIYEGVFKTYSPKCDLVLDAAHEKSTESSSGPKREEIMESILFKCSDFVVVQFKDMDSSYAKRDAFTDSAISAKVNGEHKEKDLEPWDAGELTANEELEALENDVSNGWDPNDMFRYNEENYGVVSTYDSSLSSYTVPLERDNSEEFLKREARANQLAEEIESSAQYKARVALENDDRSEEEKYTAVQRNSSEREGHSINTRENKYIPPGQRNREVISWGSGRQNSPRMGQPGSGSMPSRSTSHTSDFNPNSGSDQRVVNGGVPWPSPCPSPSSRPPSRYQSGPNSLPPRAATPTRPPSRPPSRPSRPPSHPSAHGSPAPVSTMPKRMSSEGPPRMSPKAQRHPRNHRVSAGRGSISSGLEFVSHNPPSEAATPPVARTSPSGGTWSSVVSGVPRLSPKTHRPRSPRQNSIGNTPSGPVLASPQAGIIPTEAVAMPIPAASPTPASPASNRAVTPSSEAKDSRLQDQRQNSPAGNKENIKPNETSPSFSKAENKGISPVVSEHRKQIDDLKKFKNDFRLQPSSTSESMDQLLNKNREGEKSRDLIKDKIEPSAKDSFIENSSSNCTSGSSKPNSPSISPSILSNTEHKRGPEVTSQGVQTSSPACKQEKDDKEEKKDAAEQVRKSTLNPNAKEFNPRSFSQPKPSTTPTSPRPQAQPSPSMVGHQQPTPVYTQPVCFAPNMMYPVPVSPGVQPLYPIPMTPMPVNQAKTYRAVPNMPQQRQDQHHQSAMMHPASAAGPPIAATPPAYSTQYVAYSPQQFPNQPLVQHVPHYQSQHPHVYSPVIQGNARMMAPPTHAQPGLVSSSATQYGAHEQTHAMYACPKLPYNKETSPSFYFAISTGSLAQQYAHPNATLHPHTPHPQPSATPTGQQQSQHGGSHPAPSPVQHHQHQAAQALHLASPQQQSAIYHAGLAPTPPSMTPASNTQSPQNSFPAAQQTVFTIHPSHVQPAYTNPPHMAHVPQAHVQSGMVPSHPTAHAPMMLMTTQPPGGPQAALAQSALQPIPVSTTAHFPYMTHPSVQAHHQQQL

The experiment has as its target Ataxin-2 (Homo sapiens) (UniProt Q99700). Kind of experiment: qHTS for Inhibitors of ATXN expression. The class given is functional.
Consider `N=c1c(C(=O)NC2CCCCC2)cc2c(=O)n3ccccc3nc2n1Cc1cccnc1`, for which the Potency entry was “inactive”.
As to `CC(C)C(N)c1csc(NC(=O)Nc2cccc(C(F)(F)F)c2)n1` (stereo not drawn), the Potency was 35.5 µM (active).
As for `Cc1cc(C)n(-c2ccc(C(=O)NCC(=O)Nc3cc(Cl)ccc3Cl)cc2)n1`, the Potency entry is “inactive”.
The value for `Nc1c(C(=O)N2CCCC2)sc2nc3c(cc12)CCCCCC3` was “inactive”; that for `C[C@H](NC(=O)c1[nH]cnc1C(=O)N[C@@H](Cc1ccccc1)C(=O)OC(C)(C)C)C(=O)OC(C)(C)C` was 39.8 µM (active); that for `CC(Oc1ccccc1F)c1nnc(SCC(=O)N(c2ccccc2)C2CCS(=O)(=O)C2)o1` (stereo not drawn) was “inactive”.
The value for `COc1ccc(OC)c(NC(=O)c2ccc(OC3CSC3)cc2)c1` was “inactive”; that for `Cc1c(C)c(C)c(S(=O)(=O)N2CCNCC2)c(C)c1C` was “inactive”.
For the molecule `COc1ccc(/C=C/C(=O)NCC(=O)N/N=C/c2cccnc2)cc1`, the Potency result is “inactive”.
Consider `CCOC(=O)c1c(NC(=O)CCl)sc(CN(C)C)c1-c1ccccc1`, for which the Potency was 37.7 µM (active).
Regarding `Cc1cc(-c2nnc3n2N=C(c2ccccc2)CS3)[nH]n1`, the Potency result was “inactive”.
To `Cc1[nH]n(-c2ccccc2)c(=O)c1N=Nc1c(O)cc(S(=O)(=O)N(C)C)c2ccccc12` belongs 4.47 µM (active); to `COc1ccc(CN2C(=O)c3cccnc3C2=O)cc1S(=O)(=O)N1CCOc2ccccc21`, “inactive”.
For `COc1cccc(-c2sc3ccccc3c2-c2ccc(OCCN3CCCCC3)cc2)c1`, the Potency was 28.2 µM (active).
To `COc1ccc(-c2cc(=O)oc3c(O)c(O)ccc23)cc1` belongs “inactive”.
To `COc1ccc(/N=C/C2=C(O)c3c(sc(C)c3C)N(C)S2(=O)=O)cc1` belongs “inactive”.
As for `O=C(OCCOc1cccc(Cl)c1)c1ccc2ncsc2c1`, the Potency result was “inactive”.
In the case of `O=C(Nc1nc2n(n1)C(c1ccccc1)C=C(c1ccc(Cl)cc1)N2)c1ccco1` (stereo not drawn), the Potency result is “inactive”.
On to `CCn1nc(C(=O)Nc2nc(-c3ccccn3)cs2)c2ccccc2c1=O`, for which the Potency was 31.6 µM (active).
Take `Cn1c(O)nnc1-c1cccc(Br)c1`: the Potency result is “inactive”.
The value for `N#Cc1nc(/C=C/c2ccccc2)oc1NCCCN1CCOCC1` was “inactive”; that for `O=C(N/N=C/c1ccsc1)C1CC1` was “inactive”; that for `Cn1c(=O)[nH]c(=O)c2c1nc(Br)n2Cc1ccc(Cl)cc1` was “inactive”.
`O=C(CCS(=O)(=O)c1ccccc1)N(CCCN1CCOCC1)c1nc2c(F)cccc2s1`: the Potency was 31.6 µM (active).
Regarding `CN(C)c1ccc(/C=C/C=N/Nc2nc(N3CCOCC3)nc(N3CCOCC3)n2)cc1`, the Potency result is “inactive”.
The value for `c1ccc(C2CC(c3cccs3)=NN2c2ccccc2)cc1` (stereo not drawn) was “inactive”.
To `COc1cc2c(cc1OC)CN(C1CCC(C(C)(C)C)CC1)CC2` (stereo not drawn) belongs “inactive”; to `CC(C)c1ccc(NC(=O)Nc2nc(C(N)c3ccccc3)cs2)cc1` (stereo not drawn), 28.2 µM (active).
To `CCCN(CCC)S(=O)(=O)c1ccc(C(=O)OCCN2C(=O)c3cccc4c(N5CCOCC5)ccc(c34)C2=O)cc1` belongs “inactive”.
Take `CC12CC3(C)CC(C)(C1)CC(C(=O)NCc1ccccn1)(C2)C3`: the Potency result is “inactive”.
Take `Cc1ccc(OCC(=O)N2CC(C)OC(C)C2)c([N+](=O)[O-])n1` (stereo not drawn): the Potency result was “inactive”.
The value for `COc1ccccc1NC(=O)CCC(=O)OC(C)C(=O)c1ccccc1` (stereo not drawn) was “inactive”.
Take `CC1=CC(c2ccccc2)n2nc(NC(=O)CCCC(=O)O)nc2N1` (stereo not drawn): the Potency result is “inactive”.
Consider `CN(CC(=O)Nc1cccc(C#N)c1)Cc1ccc(Cl)cc1`, for which the Potency entry was “inactive”.
`COc1ccc(CC(=O)Nc2cccc(-c3nnc(-c4ccccc4)o3)c2)cc1OC`: the Potency was 10 µM (active).
`Cc1ccc(-c2noc(CN(C(=O)c3ccc4c(c3)OCO4)C(C)C)n2)cc1`: the Potency result is “inactive”.
To `COc1ccccc1/N=c1\oc2cc(O)ccc2cc1C(N)=O` belongs “inactive”; to `CCOC(=O)c1cc2c(=O)n3ccccc3nc2n(C(C)C)/c1=N/C(=O)C(C)(C)Oc1ccc(Cl)cc1`, “inactive”; to `Cn1c(C(=O)N2CCc3ccccc3C2)cc2c(=O)n3ccccc3nc21`, “inactive”.
Consider `COc1cc2c(C#CCCO)c(-c3ccc(C#N)cc3)oc(=O)c2cc1OC`, for which the Potency entry was “inactive”.
To `Cn1cccc1C1C=C(c2ccc(C(C)(C)C)cc2)Nc2ncnn21` (stereo not drawn) belongs “inactive”; to `COc1ccc(-c2cc(C(F)(F)F)n3nc(-c4ccccc4)cc3n2)cc1OC`, “inactive”.
Consider `COc1ccc(S(=O)(=O)NCC2CCCN(C(=O)c3cccnc3)C2)cc1` (stereo not drawn), for which the Potency entry is “inactive”.
To `COCC(=O)N1CCC(n2nccc2NC(=O)CCOc2ccccc2)CC1` belongs “inactive”; to `C=CCn1c(=N)c(C(=O)NCCCOC)cc2c(=O)n3ccccc3nc21`, “inactive”; to `Nc1ccc(SCc2nc3cccc4c3n2CCC4)cc1`, “inactive”.
To `Cc1nn(CSc2c(F)c(F)c(F)c(F)c2F)c(C)c1[N+](=O)[O-]` belongs “inactive”; to `O=C(CCCCn1c(=O)[nH]c2ccsc2c1=O)NCc1ccc2c(c1)OCO2`, “inactive”; to `CCn1ccc2c(OCC(=O)Nc3ccc(C)c(Cl)c3)cccc2c1=O`, 39.8 µM (active).
Turning to `CCOC(=O)C(=Cc1ccc(-n2ccnc2)cc1)C(=O)OCC`, the Potency is 25.1 µM (active).
`CN(C)c1ccc(/C=N/NC(=O)c2cccc(N3CCCC3=O)c2)cc1`: the Potency result is “inactive”.
Regarding `O=C(NC1CCCc2ccccc21)c1ccccc1Cl` (stereo not drawn), the Potency result is “inactive”.
To `COC(=O)c1ccc(S(=O)(=O)NCc2ccco2)o1` belongs “inactive”; to `CCN(CC)C(=O)COC(=O)c1cc(-c2ccco2)nc2ccccc12`, “inactive”; to `CN(C)CC1CC/C(=C\c2ccc(O)cc2)C1=O` (stereo not drawn), 39.8 µM (active).
Consider `CCOc1ccc(CCN2C(=O)C(=O)N([C@@H](CC(C)C)CN3CCC[C@@H]3CN3C(=O)C(=O)NC[C@@H]3Cc3ccccc3)C[C@@H]2CC(C)C)cc1`, for which the Potency is 39.8 µM (active).
The value for `CC(C)(C)C(=O)Nc1ccc2nc(SCc3ccccc3)sc2c1` was 31.6 µM (active); that for `C/C(=N\NC(=O)c1ccc(C(=O)N/N=C(\C)c2ccco2)o1)c1ccco1` was “inactive”; that for `CCCCn1nc(NC(=O)CCC)c2cc3cc(OC)ccc3nc21` was “inactive”.
`O=C(O)Cc1sc(Nc2ccccc2)nc1-c1ccccc1`: the Potency result was “inactive”.
The value for `COc1c(CC=C(C)C)c(O)cc2oc(=O)c3c4ccc(O)cc4oc3c12` was “inactive”.
Consider `CCOC(=O)[C@]12CCCC=C1N(Cc1ccc(Cl)cc1Cl)C(=O)[C@H](CC(=O)NCc1ccc(OC)c(OC)c1)C2`, for which the Potency was 39.8 µM (active).
The value for `Cc1cc(Br)ccc1SCC(=O)OC/C(O)=C(\C#N)c1nc2ccccc2[nH]1` was 11.2 µM (active); that for `CCOC(=O)c1ccc(NC(=O)COc2ccccc2CNCCc2ccccc2)cc1` was 29.9 µM (active); that for `COc1cccc(C(=O)/C=C/c2ccc(OCC#N)c(OC)c2)c1` was 31.6 µM (active).
The value for `O=C(NCCN1CCCOC1=O)C(=O)NCCN1CCCOC1=O` was “inactive”; that for `CCc1cc(=O)oc2cc(O[C@@H]3O[C@H](CO)[C@@H](O)[C@H](O)[C@H]3O)c(Cl)cc12` was “inactive”; that for `O=C(Cc1ccc(Br)cc1)N(Cc1ccccc1)c1ccccn1` was “inactive”.
On to `CCOc1cc(CNCCc2ccc(S(N)(=O)=O)cc2)cc(Cl)c1OCc1ccccc1`, for which the Potency is 25.1 µM (active).
On to `CCOC(=O)C1=C(C)N=c2s/c(=C/c3ccc(OCC(=O)O)cc3)c(=O)n2C1c1ccc(OC)cc1OC` (stereo not drawn), for which the Potency entry was “inactive”.
The value for `CCOC(=O)c1sc2nc(-c3cccnc3)ccc2c1N` was “inactive”; that for `O=C(Nc1ccc(F)cc1)c1ccc2nc(O)c(O)nc2c1` was “inactive”; that for `CC(C)C[C@H](NC(=O)c1[nH]cnc1C(=O)NCCCCCNC(=O)OC(C)(C)C)C(=O)OC(C)(C)C` was 35.5 µM (active).
As to `CN(Cc1ccccc1F)Cc1cc(=O)oc2cc(O)c(Cl)cc12`, the Potency result is “inactive”.
With `c1ccc(-c2cc(NCCN3CCCCC3)c3ccccc3n2)cc1`, the Potency is 20 µM (active).
As to `CC(C)(C)c1ccc(C(=O)N2CCC(=O)N(C(COCc3ccccc3)Cc3ccccc3)CC2)cc1` (stereo not drawn), the Potency was 28.2 µM (active).
The value for `CC1CCc2nc(/C(C#N)=C/c3ccncc3)sc2C1` (stereo not drawn) was “inactive”.
Consider `C/C(=N\c1ccc(C)cc1C)c1sc2ccccc2c1O`, for which the Potency result was “inactive”.
Turning to `CCn1c(=O)c(C(=O)Nc2ccc(C)cc2)c(O)c2ccccc21`, the Potency result is “inactive”.
With `CCS(=O)(=O)c1nc(S(=O)(=O)c2ccc(Cl)cc2)c(N2CCN(CCO)CC2)s1`, the Potency result was “inactive”.
To `Nc1nc(N)c2cc(Sc3ccc(Cl)cc3)ccc2n1` belongs 35.5 µM (active); to `C=C1C(=O)O[C@@H]2C[C@@H](C)[C@@H]3C=CC(=O)[C@@]3(C)[C@@H](OC(C)=O)[C@H]12`, 8.91 µM (active).
Consider `O=c1c2ccccc2oc2ccc(C#CC3(O)CCCCC3)cc12`, for which the Potency is 28.2 µM (active).
The value for `CCCc1cc(=O)oc2c(C)c(O[C@@H]3O[C@H](CO)[C@@H](O)[C@H](O)[C@H]3O)ccc12` was “inactive”; that for `CC(C)(C)OC(=O)N[C@@H](Cc1ccccc1)c1nnc(S(=O)(=O)Cc2cccc(F)c2)o1` was 31.6 µM (active).
To `O=C1C(=C(I)I)c2ccccc2-c2ccccc21` belongs 26.7 µM (active); to `Cc1c(C(=O)Nc2nc3ccccc3[nH]2)oc2ccccc12`, 39.8 µM (active).
Regarding `CC1(C)C(=O)Nc2ccccc2N1C(=O)COC(=O)Cc1ccc(Cl)c(Cl)c1`, the Potency result is “inactive”.
For `Cc1cc(N2CCOCC2)nc2ccc(NC(=O)CCC(=O)N3CCCC(C)C3)cc12` (stereo not drawn), the Potency result is “inactive”.
For `COc1ccc(-c2csc(-c3cc4ccccc4oc3=N)n2)cc1`, the Potency result was “inactive”.
Take `Cc1ccnc2c1ccc1c(C)ccnc12`: the Potency is 5.32 µM (active).
Regarding `COc1ccc(C)cc1NC(=O)c1cc2c(=O)n3ccccc3nc2n1C`, the Potency result was “inactive”.
With `CCOc1cc(/C=N/Nc2nc(-c3cccc(S(=O)(=O)N4CCCC4)c3)cs2)ccc1O`, the Potency was 25.1 µM (active).
Turning to `COc1cccc(Cn2c(=O)c3ccccc3n3nc(C)cc23)c1`, the Potency entry is “inactive”.
To `CCOC(=O)c1cc2c(=O)n3ccccc3nc2n(CC2CCCO2)/c1=N\C(C)=O` (stereo not drawn) belongs “inactive”; to `CCOC(=O)C1(Cc2cccc(Cl)c2)CCCN(C(=O)CCSC)C1` (stereo not drawn), “inactive”; to `COc1ccccc1/C=N/OC(=O)c1ccc(C)cc1`, “inactive”.
To `Cc1cc(C)c2cc(CN(Cc3nnnn3C3CCCCC3)CC3CCCO3)c(O)nc2c1` (stereo not drawn) belongs 22.4 µM (active).
